SNCA expr inhib: inhibitors of alpha-synuclein (SNCA) gene expression; HEK-293 SNCA-luciferase knock-in, luminescence, 24 h; Potency, µM (series often up to 57.2 µM), for the others: top-dose activity change, negative = inhibition, hits mostly inhibitors; hit rate 0.17% among 140,000; AID 1671194;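 further: potency means the concentration at half of the fitted maximal effect; plate controls were DMSO cells for no effect and cell-free wells for full effect; nearly all actives have a fitted effect of over 45% in size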
KDM5B inhibitor: inhibitors of human KDM5B histone demethylase | Q9UGL1 | KDM5B demethylase, FDH-coupled NADH fluorescence (FDH is formaldehyde dehydrogenase) | Potency, µM (top dose mostly 57.7 µM), hits mostly inhibitors | hit rate 2.6% among 220,000 | AID 1347165; further: potency means the concentration at half of the fitted maximal effect; 0% is about no effect; nearly all actives have a fitted effect of over 70% in size
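Inhibition is measured as reduced NADH fluorescence generation from FDH coupling to formaldehyde release. Truncated KDM5BΔAP at 200 nM final acts on H3K4me3 peptide (12.5 µM in substrate mix) in pH 7.5 HEPES buffer with Tween-20, 30 min, room temperature.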
HEK293 viab: reduces viability of HEK-293 SNCA reporter cells; HEK-293-SNCA-luc viability, GF-AFC fluorescence, 24 h; Potency, µM (doses to about 57.1 µM), inactives show at the highest dose activity change, negative = cytotoxicity, hits mostly cytotoxic; hit rate 0.12% among 150,000; AID 1671193;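 further: potency means the concentration at half of the fitted maximal effect; 0% = DMSO-treated cells and -100% = medium-only wells without cells; nearly all actives have a fitted effect of over 30% in size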
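Cytotoxicity counterscreen: after 24 h compound treatment of genome-edited SNCA-luciferase HEK-293 cells, live-cell protease substrate GF-AFC read by fluorescence after 30 min; activity scaled between DMSO (0%) and medium-only (-100%), curves Hill-fitted.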
IP6K1 inh: inhibitors of human IP6K1. Q92551. IP6K1 kinase, ADP-Glo luminescence, 2 h; hits give low values. activity change, % (series mostly up to about 58 µM). hit rate 0.81% among 140,000; in the data active means activity change below about -25%; further: on the % scale 0 is the no-effect control and ±100 the full control effect
Target sequence (Q92551 whole entry, looked up): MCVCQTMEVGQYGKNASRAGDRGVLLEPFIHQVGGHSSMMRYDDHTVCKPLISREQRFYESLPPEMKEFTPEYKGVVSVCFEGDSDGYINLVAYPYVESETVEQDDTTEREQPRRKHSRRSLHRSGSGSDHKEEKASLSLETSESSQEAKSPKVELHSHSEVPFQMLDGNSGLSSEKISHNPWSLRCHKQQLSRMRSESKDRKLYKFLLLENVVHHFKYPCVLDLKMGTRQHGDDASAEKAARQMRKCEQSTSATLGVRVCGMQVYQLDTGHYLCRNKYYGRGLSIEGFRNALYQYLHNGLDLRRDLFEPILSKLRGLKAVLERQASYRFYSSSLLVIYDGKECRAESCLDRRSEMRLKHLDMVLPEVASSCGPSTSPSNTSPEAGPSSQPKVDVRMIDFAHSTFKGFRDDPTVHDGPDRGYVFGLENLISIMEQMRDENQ
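ADP-Glo luminescence measures ADP made by human IP6K1 during a 2 h RT reaction with ATP/IP6 (mix at 1.3 mM/130 uM); top library doses 57.5 and 19.1 uM final.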
* = called active by the depositor; i = inactive; u = inconclusive; x = not tested or not shown; ! = a repeat was not active; [ ] = remark or other dose. Shown are actives, neighbours in structure and some others; about 2.9% of the full set was active somewhere. Unless noted, the call rests on the fitted dose curve; in most records, active means well fitted curve in the direction sought with a large enough effect; inconclusive means small, poorly fitted or top-dose-only effect, or another doubt; inactive means no such curve, though single readings can be large; an effect the other way counts as inactive or inconclusive.

SMILES | SNCA expr inhib | KDM5B inhibitor | HEK293 viab | IP6K1 inh
Cc1noc(C)c1CC(=O)N[C@@H]1CN(c2ccccn2)C[C@H]1CN(C)C | 2% | 32µM* | -3% | 3
c1ccc(CCc2nc3nccc(-c4cccnc4)n3n2)cc1 | 13% | i | 0% | -8
COc1cccc(NC(=O)c2ccc3c(c2)NC(C)(COc2ccc4[nH]ccc4c2)CO3)c1 (centres undefined) | u | 32µM* | -29% | 3
O=C(Cc1cccs1)NCc1nnc2ccc(-c3ccccc3)nn12 | 3% | i | 9% | 32
O=C(C1CCCN(Cc2cccc(-c3ccsc3)c2)C1)N1CCN(c2ncccn2)CC1 (centres undefined) | x | x | x | 5
COc1cccc(-c2cc3c(=O)n(CCNC(=O)c4ccc(F)cc4)ccn3n2)c1 | 83% | 28µM* | 3% | -3
COc1cncc(Nc2ncc(-c3cccnc3)c3c2OCC3)c1 | 109%[87.6 µM] | i | 5%[87.6 µM] | -20
OC1CN(Cc2ccc(-c3cnc4c(OCc5ccccc5)nccn34)cc2)C1 | 70%[87.6 µM] | 32µM* | -10%[87.6 µM] | 5
O=C(O)c1ccc2c(c1)n(Cc1cccc(F)c1)c(=O)c1ccnn12 | -26% | 28µM* | 16% | 9
CN1CCC(N[C@H]2C[C@@H](Cc3cc(-c4ccc(F)cc4)on3)C2(C)C)CC1 | u | i | u | 1
O=c1cc(N2CCOCC2)oc2c(-c3cccnc3)nccc12 | 8%[87.6 µM] | 40µM* | 6%[87.6 µM] | -8
Cc1noc(-c2ccc(OC3CN(C(=O)c4cccc5[nH]ccc45)C3)cc2)n1 | 61% | 28µM* | -17% | 4
COc1ccc(C(=O)Nc2oc3ccccc3c(=O)c2-c2ccc(C)cc2)cc1OC | x | i | x | x
O=C(CCc1ncc(-c2ccc(Cl)cc2)o1)N1CCCC(O)C1 (centres undefined) | x | i | x | x
CN1CCCN(S(=O)(=O)c2ccc(C(F)(F)F)cc2)c2ccccc21 | -30% | 14µM* | -2% | 0
CC1=C(CO)C(=O)O[C@@H]([C@@H](C)[C@H]2CC[C@H]3[C@@H]4C[C@H]5O[C@]56[C@@H](O)C=CC(=O)[C@]6(C)[C@@H]4CC[C@]23C)C1 | 3µM* | x | 6.8µM* | x
CC[C@@H](Nc1ncnc2c1CN(C1CCNCC1)C(=O)CN2C)c1ccccc1 | -4% | u | 2% | -2
COc1ccc(-c2nccc3c(=O)cc(N(C)C)oc23)cn1 | 20%[87.6 µM] | 40µM* | -5%[87.6 µM] | -18
O=S(=O)(c1ccc(F)c(F)c1)N1CCN(Cc2ccc3c(c2)CCO3)CC1 | x | i | x | x
O=C(c1ccc2nc(-c3ccccn3)oc2c1)N1CCCCC1 | u | x | 4%[87.6 µM] | -7
COc1cccc2nc(-c3cccs3)nc(NN3C(=O)C=C(C)C3=O)c12 | u | x | 30µM*! | -19
O=C(c1nnn2c1COC(c1ccccc1)C2)N1CCN(C(=O)c2cccc3[nH]ccc23)CC1 (centres undefined) | -1% | 28µM* | -10% | -2
O=C(C1CCN(c2nc3ncccc3o2)CC1)N1CCN(c2ncccn2)CC1 | -7% | x | -4% | 8
O=C(O)Cn1ccc2cc(OCC3CCN(C(=O)CCC(F)(F)F)CC3)cnc21 | -20%[87.6 µM] | 35µM* | -4%[87.6 µM] | -7
COc1ccc(-c2cc(N3CCCC(NC(=O)c4cccc(C#N)c4)C3)n[nH]2)cc1 (centres undefined) | u | u | -11% | 4
SMILES | SNCA expr inhib | KDM5B inhibitor | HEK293 viab | IP6K1 inh
CCOc1ccc(C(=O)N2CCC3(CC2)CN(c2ncccn2)CC3CO)cc1 (centres undefined) | -11% | 25µM* | -18% | -1
COc1ccc2[nH]c3c(c2c1)CCNC31CCN(C(=O)C(C)(C)C)CC1 | 59% | 25µM* | -20%[12.5 µM] | -2
COc1ncccc1-c1cnc2n[nH]c(-c3ccccc3C)c2n1 | u | 40µM* | -1%[87.6 µM] | 5
CC(CN1CCCCC1)OC(=O)c1cc(C(C)(C)C)cc(C(C)(C)C)c1 (centres undefined) | x | i | x | x
Brc1ccc(CN2CCC(c3nc4ncccc4[nH]3)C2)cc1 (centres undefined) | 0% | 20µM*! | -2% | 2
O=C(NCc1nnc2ccc(-c3ccccc3)nn12)c1ccoc1 | u | 32µM* | -5% | -7
COc1ccc(-c2nc(SCC(=O)Nc3cccc(C(F)(F)F)c3)n[nH]2)cc1 | x | i | x | x
O=C(N[C@@H]1C[C@H](Cn2cc(CN3CCS(=O)(=O)CC3)nn2)[C@@H](O)[C@H]1O)c1cncnc1 | -13% | 14µM* | -2% | 8
O=C(CCC1CCCC1)N1CCC(N2C(=O)[C@H]3CN(Cc4ccccc4)C[C@H]3C2=O)CC1 | -19% | x | 5% | 20
COCCNC(=O)c1ccc2c(c1)N(C)C(CC(=O)NCC(C)(C)C)CO2 (centres undefined) | -20% | 28µM* | 10% | 6
Cc1ccccc1-c1cc(-c2ccc(=O)[nH]c2)c2cncn2c1 | 6%[87.6 µM] | 35µM* | 10%[87.6 µM] | -4
Cc1nc2cnccn2c1C(=O)NCc1cccc(Cl)c1 | x | x | x | -1
O=C(CCC1CCCN(S(=O)(=O)c2ccccc2)C1)N1CCc2ccccc2C1 (centres undefined) | 0% | 22µM* | -9% | 11
COc1ccc(-n2nc(C3CCN(Cc4cccn4C)CC3)[nH]c2=O)cc1 | -23% | i | 1% | 18
Cc1cc2cc(-c3c(C)noc3C)nc(Nc3ccc(F)cc3)c2o1 | -19%[87.6 µM] | 32µM* | -12%[87.6 µM] | 12
COc1ccccc1-c1cc2c(ccn2Cc2ccncc2)c(N2CCOCC2)n1 | -5%[87.6 µM] | u | -10%[87.6 µM] | -5
Cc1ccc(-c2ccc3nnc(CNC(=O)CSc4ccncc4)n3n2)cc1 | 4% | 28µM* | 0% | -11
CCCC(=O)N1CCN(c2ccnc3ccnn23)CC1 | 10%[87.6 µM] | x | 9%[87.6 µM] | -5
Cc1ncc2c(N3CC4CCC(C3)N4CC(F)(F)F)nc3ccccc3n12 | 19% | u | -15% | 11
Clc1ccc(-c2nnc([C@H]3CCN(C4CCCCC4)C3)o2)cc1 | 19%[87.6 µM] | 25µM* | -12%[87.6 µM] | -2
Cn1c(=O)c2c(nc(N3CCC(C(N)=O)CC3)n2Cc2ccccc2)n(C)c1=O | x | i | x | x
CNC(=O)c1cc(C2CC2)nc2c1c(C1CCN(C(=O)c3ccc(F)cc3)CC1)nn2C | x | x | x | -7
O=C(NCCc1cccc(F)c1)C1CC(=O)N(c2n[nH]c3ccccc23)C1 (centres undefined) | 8% | 22µM* | 8% | 4
c1ccc(CN2Cc3[nH]cnc3C[C@H]2c2nc(-c3ccccc3)no2)cc1 | 29%[87.6 µM] | u | -27%[87.6 µM] | -8
Cn1cc(C(=O)N2CCC3(CC2)CN(c2ncccn2)CC3CO)cn1 (centres undefined) | 24% | 25µM* | -5% | 6

Screening data (PubChem BioAssay)
